MEX-5 binding: MEX-5 zinc finger RNA-binding disruptors – biochemical, C. elegans, fluorescence polarization, MLPCN library, primary screen; MEX-5/FITC-TCR2 RNA binding; hits give low values; activity score (negative = inhibition of binding), % at 10 µM; hit rate 0.38% among 300,000; AID 1832, 2009;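 active = inhibition past about -25% in most replicates, and total fluorescence under double the plate's negative control median, limit read from the data; inconclusive = replicates evenly split on the limit, or fluorescence at least double controls; inactive = too little inhibition in most replicates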;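 also: 0% = DMSO and -100% = 5 µM competing unlabeled TCR2 RNA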
E coli Lon inh: inhibitors of E. coli Lon protease, primary screen, biochemical, fluorescence polarization. purified E. coli Lon protease. P0A9M0. hit rate 0.42% among 360,000. inhibition, % at 7.94 µM; in the data active = inhibition above about 13%, passing the limit was not always enough;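 also: 0% = enzyme with probe and DMSO and 100% = no enzyme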
Target sequence (P0A9M0 whole entry, looked up): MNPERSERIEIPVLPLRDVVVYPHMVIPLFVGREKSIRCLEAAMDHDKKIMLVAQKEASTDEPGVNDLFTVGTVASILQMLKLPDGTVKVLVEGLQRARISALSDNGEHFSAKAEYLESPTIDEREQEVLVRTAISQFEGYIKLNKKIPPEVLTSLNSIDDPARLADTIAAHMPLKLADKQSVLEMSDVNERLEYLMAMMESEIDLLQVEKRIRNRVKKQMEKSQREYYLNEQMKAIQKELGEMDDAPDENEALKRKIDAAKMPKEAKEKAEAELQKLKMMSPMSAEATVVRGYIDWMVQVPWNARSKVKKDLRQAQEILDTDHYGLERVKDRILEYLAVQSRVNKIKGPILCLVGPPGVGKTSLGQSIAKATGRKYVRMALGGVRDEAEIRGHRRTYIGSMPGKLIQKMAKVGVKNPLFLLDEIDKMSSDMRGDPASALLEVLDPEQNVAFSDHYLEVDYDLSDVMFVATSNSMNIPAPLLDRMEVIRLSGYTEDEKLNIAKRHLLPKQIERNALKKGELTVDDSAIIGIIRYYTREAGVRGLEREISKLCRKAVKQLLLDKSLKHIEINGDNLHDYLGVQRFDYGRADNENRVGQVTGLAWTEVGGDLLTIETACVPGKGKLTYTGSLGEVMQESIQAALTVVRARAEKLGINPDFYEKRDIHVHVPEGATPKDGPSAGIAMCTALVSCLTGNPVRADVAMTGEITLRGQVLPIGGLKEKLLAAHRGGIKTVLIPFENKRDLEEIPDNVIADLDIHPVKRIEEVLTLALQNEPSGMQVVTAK
Bcl-xL primary: inhibitors of human Bcl-xL, primary screen, biochemical, fluorescence polarization, HTS. Bcl-2-like protein 1 (Homo sapiens), Q07817. inhibition, % at 10.9 µM. AID 2129, 2009. hit rate 0.7% among 320,000. GST-Bcl-xL / FITC-Bim BH3 peptide fluorescence polarization;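 active = inhibition above the mean of all tested compounds plus 3 SD, cutoff set per campaign, cut at about 30% in these data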;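 also: 0% = DMSO wells and 100% = unlabeled Bim-BH3 peptide competitor; inhibitors lower millipolarization by displacing the labeled peptide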
GLD-1 RNA inh: GLD-1/TGE RNA complex disruptors, primary screen, biochemical, fluorescence polarization. Female germline-specific tumor suppressor gld-1 (Caenorhabditis elegans), Q17339. hit rate 0.44% among 320,000. inhibition, % at 5.96 µM. purified GLD-1 + fluorescein TGE RNA;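 active = percent inhibition above a per-plate cutoff, the plate mean of test compounds plus 3 SD, cut at about 30% in these data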;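 also: 0% = DMSO wells with GLD-1 and probe and 100% = wells lacking GLD-1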
EBV gp42 inh: Epstein-Barr virus gp42 inhibitors, primary screen, biochemical, uHTS, fluorescence polarization; Glycoprotein 42 (Epstein-Barr virus (strain AG876)), Q1HVG2; Fluorescence polarization binding assay, mP read-out; inhibition, % (tested at 21.74 µM); hit rate 0.42% among 220,000; in the data active = inhibition above about 50%
* = called active by the depositor; i = inactive; u = inconclusive; x = no result shown; + = active, no number. Only some compounds are listed: those with a hit (about 1.3% of all), similar ones and a draw of the others.

SMILES	MEX-5 binding	E coli Lon inh	Bcl-xL primary	GLD-1 RNA inh	EBV gp42 inh
CCOc1ccc(NC(=O)c2cc3c(C)nc4ccccc4c3o2)cc1	-4	0	1	1	55*
CC(=O)Nc1nnc(SCc2cccc(F)c2)s1	-2	-4	47*	0	-19
O=C(O)/C=C/C(=O)NCc1ccccn1	-17	1	52*	36*	25
COc1ccccc1CNC(=O)C1CCC(CNS(=O)(=O)c2ccc(F)cc2)CC1 (configuration not stated)	-1	-6	5	2	x
CC(=O)Nc1ccc(-c2ccnc3c2CC(C)(C(=O)NCC2CC2)O3)cc1 (configuration not stated)	x	-5	x	x	x
C=CCOc1ccc(C2/C(=C(\O)c3ccc4c(c3)OCCO4)C(=O)C(=O)N2CCCN2CCOCC2)cc1 (configuration not stated)	-1	-6	5	4	x
O=C(NCc1ccccc1)c1ccc2nc(-c3ccco3)c(-c3ccco3)nc2c1	-1	5	46*	15	2
Nc1nn2c(-c3ccccc3)cc(=O)[nH]c2c1N=Nc1ccc(O)cc1	-3	-17	25	-6	47
CN1C(=O)N(CC(=O)Nc2ccc3c(c2)OCO3)C(=O)C12CCCCC2	x	2	x	x	x
COc1ccc2c(c1)O/C(=C\c1ccco1)C2=O	-5	-13	7	0	-21
CC(C)NC(=O)c1cc(-c2cccs2)nc2ccccc12	5	1	10	2	x
Cc1cc(C(=O)N/N=C/c2ccc(-c3cccc(Cl)c3Cl)o2)n[nH]1	-38*	-1	2	-4	-66
O=c1c(-c2ccc(Br)cc2)[n+]([O-])c2ccccc2n1OCc1ccccn1	-2	-7	9	-5	8
COc1ccc(CCNC(=O)c2ccc(CSc3ccc(Cl)cc3)o2)cc1OC	x	5	x	x	x
COc1cc(/C=C2\SC(=O)N(c3ccc(Cl)cc3)C2=O)cc([N+](=O)[O-])c1O	x	-1	x	x	100*
CCCS(=O)(=O)N1CCCC(C(=O)N2CCCCC2)C1 (configuration not stated)	-1	-2	6	-6	x
O=C(NCC1CCN(c2ccc(S(=O)(=O)N3CCOCC3)cc2)CC1)c1cccc(Cl)c1	3	-8	2	1	-23
OC(c1ccc(F)cc1)c1nc(-c2cc3ccccc3o2)cs1 (configuration not stated)	x	5	x	x	x
O=C(NCCCO)c1ccc2nc(-c3ccco3)c(-c3ccco3)nc2c1	x	-3	x	x	-6
O=C(NC(=S)NNS(=O)(=O)c1ccccc1)c1cccnc1	u	17	6	6	0
O=C(COC(=O)CCc1c[nH]c(=O)[nH]1)Nc1ccccc1	x	24*	18	13	-16
O=C(O)C1Cc2c([nH]c3ccccc23)C(c2ccc3c(c2)OCO3)N1 (configuration not stated)	-6	-1	52*	14	-10
Cc1ccc(N(C(=O)Cn2nnc(-c3ccc(C)o3)n2)C(C(=O)NC2CCCC2)c2ccncc2)cc1 (configuration not stated)	-1	-2	6	-1	x
O=C(O)c1ccc(S(=O)(=O)/N=C2\C=C(Nc3ccccc3F)C(=O)c3ccccc32)cc1	-42*	4	24	9	x
CCN(CC)S(=O)(=O)c1cccc(C(=O)N/N=C2\CC(=O)CC(C)(C)C2)c1	-2	23	15	53*	-5
SMILES	MEX-5 binding	E coli Lon inh	Bcl-xL primary	GLD-1 RNA inh	EBV gp42 inh
CCN(CC)CCCC(C)Nc1c2ccc(Cl)cc2nc2ccc(OC)cc12 (configuration not stated)	x	x	x	x	118*
O=C(Nc1ccccc1F)C(=Cc1sc(N2CCOCC2)nc1-c1ccccc1)C(=O)Nc1ccccc1F	-43*	-20	10	-24	62*
CCOC(=O)C1=C(c2ccccc2)N=c2s/c(=C\c3cc(OC)c(OC)c(OC)c3)c(=O)n2C1c1cccs1 (configuration not stated)	-9	-8	35*	4	-5
O=C(O)c1ccc(CN2C(=O)c3cccc4c([N+](=O)[O-])ccc(c34)C2=O)cc1	-6	44	x	x	x
C=CCN1C(=O)/C(=C\C=C2\N(C)c3ccccc3C2(C)C)SC1=S	-1	-108	-29	-31	90*
COc1ccccc1N1CCN(Cc2cc(=O)n3ccsc3n2)CC1	-5	4	1	8	-16
O=C(NCCO)Nc1ccc2nc(-c3ccco3)c(-c3ccco3)nc2c1	x	x	136*	78*	49
Cc1ccccc1NN=Nc1nc2c([nH]1)c(=O)n(C)c(=O)n2C	x	10	11	7	-26
O=C(CSc1nc2ccccc2n1CCc1ccccc1)c1ccc(O)c(O)c1	x	-6	x	x	72*
O=C1C=C(O)c2c(O)cc(O)c(O)c2C1=O	-100*	-3	27	7	x
COC(=O)/C=C1\N/C(=N/c2nc(C)c3cc(OC)ccc3n2)NC1=O	0	-2	48*	4	x
O=C1/C(=C\c2cc([N+](=O)[O-])ccc2O)SC(=S)N1Cc1ccc(Cl)cc1	u	-236	76*	47*	x
O=C(CCN1CCN(c2ccccc2)CC1)N/N=C/c1ccc(O)c(O)c1O	0	3	x	x	58*
CCCCNC(=O)C1(C)CCCCN1C(=O)c1ccc(C#N)cc1 (configuration not stated)	x	-2	x	x	x
Nc1c(C(=O)Nc2nc3ccccc3s2)sc2nc(-c3cccs3)ccc12	-46*	10	25	-5	35
O=C(N=Nc1c(O)[nH]c2ccccc12)Nc1ccccc1	x	-7	x	x	x
Nn1c(SCC(=O)NC(=O)NCc2ccco2)nnc1-c1ccc(OC(F)F)cc1	0	-13	-12	-3	62*
O=C(OCCN1C(=O)c2ccccc2C1=O)c1cc(S(=O)(=O)N2CCOCC2)ccc1Cl	0	8	2	6	-6
O=C(COc1cccnc1[N+](=O)[O-])Nc1ccc2c(c1)OC(F)(F)O2	1	-7	-3	8	-13
Cc1ccccc1S(=O)(=O)NNC(=O)C(=O)NNc1ccccn1	-26*	-3	3	8	-3
COc1ccc(N=CC2=C(Nc3ccc(OC)cc3)c3c(C)nn(-c4ccccn4)c3CC2)cc1	x	x	+	+	x
